# Hits are enriched below; roughly 19% of the tested compounds scored in any of these assays.
# TDP1 cell CPT: DT40-hTDP1 cell growth loss with CPT; chicken DT40 Tdp1-/-;hTDP1 cells + 20 nM CPT, ATP luminescence, 48 h; Potency, µM (titrated, usually from 46.2 µM), inactives show top-dose activity change, negative = growth inhibition, hits mostly inhibitors; 12% of 420,000 active; also: nearly all actives have a fitted effect of over 55% in size
#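 Chicken DT40 Tdp1-/- cells complemented with human TDP1, 400 cells/well, exposed to compounds plus 20 nM camptothecin for at least 48 h at 37 C; viability read as ATP content by CellTiter-Glo luminescence.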
# VP16 counter: counter-screen for ROR gamma inhibitors: Gal4-VP16 reporter. Potency, µM (series often up to 53.6 µM), for the others: top-dose activity, negative = inhibition, hits mostly inhibitors. AID 2546. Drosophila S2 Gal4-VP16 UAS-luciferase, luminescence, 20 h. 3.5% of 310,000 active;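 also: Gal4-VP16 expression switched on by copper sulfate through the metallothionein promoter; nearly all actives have a fitted effect of over 50% in size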
# RORg inh: ROR gamma (mouse) transcription inhibition; P51450; Drosophila S2 Gal4-RORgamma UAS-luciferase reporter, 20 h; Potency, µM (series often up to 53.6 µM), inactives show at the highest dose activity change, negative = inhibition, actives largely listed as inhibitors; 5.4% of 310,000 active; also: nearly all actives have a fitted effect of over 60% in size
# Target sequence (P51450 whole entry, looked up, the tested form may be a part): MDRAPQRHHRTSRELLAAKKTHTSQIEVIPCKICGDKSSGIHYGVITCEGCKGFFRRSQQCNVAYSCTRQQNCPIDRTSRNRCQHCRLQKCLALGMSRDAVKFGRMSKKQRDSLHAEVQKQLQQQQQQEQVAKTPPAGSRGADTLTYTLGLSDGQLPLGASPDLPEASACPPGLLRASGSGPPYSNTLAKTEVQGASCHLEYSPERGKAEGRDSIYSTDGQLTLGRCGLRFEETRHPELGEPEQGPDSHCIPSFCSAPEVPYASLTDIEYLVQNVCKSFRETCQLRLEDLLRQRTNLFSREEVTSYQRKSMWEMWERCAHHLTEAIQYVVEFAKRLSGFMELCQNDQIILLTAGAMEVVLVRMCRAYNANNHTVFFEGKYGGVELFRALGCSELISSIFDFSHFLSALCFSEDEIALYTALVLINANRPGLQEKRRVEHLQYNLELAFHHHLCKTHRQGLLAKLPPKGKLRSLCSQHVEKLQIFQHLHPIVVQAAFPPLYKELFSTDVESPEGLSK
#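 In this cell-based reporter format, copper sulfate (700 uM final) drives Gal4–ROR gamma fusion expression from a metallothionein promoter in Drosophila Schneider cells; compounds preincubated 1 hr, reporter read after 20 hr at ambient temperature.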
# TDP1 block: blocks human tyrosyl-DNA phosphodiesterase 1. recombinant TDP1, AlphaScreen DNA substrate cleavage. AID 485290. Potency, µM (top dose mostly 130 µM), without a hit: at the top dose activity change, negative = inhibition, actives largely listed as inhibitors. 0.28% of 350,000 active. Q9NUW8; also: nearly all actives have a fitted effect of over 40% in size
#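 Steps: enzyme plus compound, 15 min RT; add biotin/phosphotyrosine-FITC oligonucleotide (15 nM final), react 5 min; add donor/acceptor beads (10 ug/ml final), 10 min; read AlphaScreen. Tdp1 at 1 nM final.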
# TDP1 cell noCPT: qHTS for Inhibitors of human tyrosyl-DNA phosphodiesterase 1 (TDP1): qHTS in cells in absence of CPT; DT40 Tdp1-/- hTDP1 cells, no CPT, ATP luminescence, 48 h; Potency, µM (top dose mostly 46.2 µM), for inactives: at the top dose activity change, negative = growth inhibition, most hits filed as inhibitors; 15% of 420,000 active; also: nearly all actives have a fitted effect of over 55% in size
#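 Compound effects on proliferation are scored in DT40 Tdp1-/-;hTDP1 cells in the absence of CPT. ATP levels (CellTiter-Glo luminescence) are recorded after a ≥48 hr, 37 °C incubation.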
# * hit, by the source's call; ? = inconclusive; nt = no result shown; ! = not active in a repeat; [ ] = another dose, or the depositor's remark. Calls follow the shape of the dose curve; as a rule, active = well fitted curve in the direction sought with a large enough effect; inconclusive = small, poorly fitted or top-dose-only effect, or another doubt; inactive = no such curve, though single readings can be large; an effect the other way counts as inactive or inconclusive. % is scaled to controls: 0 for no effect and ±100 for the full control effect; potency is read from the fitted curve at half-maximal effect.
SMILES,TDP1 cell CPT,VP16 counter,RORg inh,TDP1 block,TDP1 cell noCPT
Cc1ccc(N(CC(=O)Nc2ccc3c(c2)OCCO3)S(=O)(=O)c2c(C)noc2C)cc1,?,-13%,19%,4%,?
COc1ccc(OC)c(Nc2c3ccccc3nc3ccccc23)c1,5.2µM*,?,?,nt,6.5µM*
O=C(Nc1nc(-c2ccccc2)cs1)C1c2ccccc2Oc2ccccc21,-22%,16%,-28%,-3%,-22%
Cc1noc(C)c1COc1ccc(C(=O)OCC(=O)NCCN2C(=O)CSC2=O)cc1,-3%,-10%,0%,-2%,3%
COc1ccc(CNC(=O)c2ccc(Cn3cc(Cl)cn3)o2)cc1,7%,-4%,18%,nt,-16%
O=C(CCNS(=O)(=O)c1ccc(Br)cc1)NCC(c1cccs1)N1CCOCC1 (centres undefined),-29%,nt,nt,nt,-26%
COC(=O)c1ccc(Cn2c(SCc3ccc(F)cc3)nc3ccncc32)cc1,?,nt,nt,-1%,?
CCOc1ccc(NC(=O)CN(C)C(=O)c2cn(-c3ccccc3)nc2-c2cccs2)cc1OCC,18µM*,-7%,23%,4%,?
Cc1cc2c(s1)c1cnn(Cc3ccc(Cl)cc3)c(=O)c1n2C,nt,nt,nt,35µM*,nt
Cc1cccc(N(Cc2cc3ccccc3[nH]c2=O)S(C)(=O)=O)c1,4%,-4%,33%,5%,-21%
CCNc1nc(Cl)nc(NCCOc2ccc(C)cc2)n1,?,-1%,-1%,5%,-29%
Cc1ccc(Cc2c(-c3ccc(Cl)cc3)nc3ccc(Br)cn23)cc1,16µM*,nt,nt,nt,26µM*
N#Cc1c(N2CCOCC2)nc(N)c2c(N)nc3c(c12)CC(CCl)O3 (centres undefined),?,-8%,-3%,0%,?
COc1cc(S(=O)(=O)N2CCOCC2)cc(C(=O)OCC(=O)NCc2ccco2)c1OC,-6%,nt,nt,1%,1%
C=CCN(CC=C)S(=O)(=O)c1ncn[nH]1,-9%,-8%,-6%,40µM*,-2%
Cn1c(-c2ccc(F)cc2)cnc1NCc1cccc(F)c1,?,4%,-51%,6%,18µM*
Cc1ccc(-n2c(-c3ccc(Br)cc3)c[n+]3c2CCc2ccc4cccnc4c2-3)cc1,0.29µM*,1.4µM*,7.1µM*,6%,0.29µM*
CCCNNC(=O)C(O)(c1cccc(C)c1)c1cccc(C)c1,3%,-4%,?,3%,-7%
Cc1cc(Br)cn2c(Cc3cccc(Cl)c3)c(-c3cccc(Cl)c3)nc12,?,nt,nt,nt,26µM*
COCCNc1nc(Oc2ccccc2)c2sccc2n1,29µM*,nt,nt,nt,23µM*
CN1CCN(C(=O)c2ccc3c(c2)N(Cc2cccc(Cl)c2)C(=O)c2ccccc2S3=O)CC1 (centres undefined),-4%,nt,nt,nt,-13%
Cc1ccc(C[n+]2cc(-c3ccc(Cl)cc3)n3c2CCC3)cc1,5.2µM*,-5%,43%,10%,2.3µM*
COc1cc(OC)cc(C(=O)Nc2nc3ccccc3[nH]2)c1,21µM*,5.6µM*,3.2µM*,7%,29µM*
COc1ccc2c(c1)CC/C(=C/c1ccncc1)C2=O,16µM*,?,-40%,3%,16µM*
CCc1nnc(NC(=O)c2ccc(Cl)c(S(=O)(=O)N3CCc4ccccc43)c2)s1,-11%,?,20µM*,3%,-24%
SMILES,TDP1 cell CPT,VP16 counter,RORg inh,TDP1 block,TDP1 cell noCPT
O=c1[nH]nc(CNc2ccc(OC(F)(F)F)cc2)c2ccccc12,21µM*,0%,43%,2%,18µM*
Cc1ccc(Cc2c(-c3cccc(Br)c3)nc3ccc(Br)cn23)cc1,-14%,nt,nt,nt,-8%
CC(=O)Nc1ccc(NC(=O)c2cc(-c3ccccc3)nc3ccccc23)cc1,?,-4%,33%,5%,12µM*
COc1ccc(N2CCN(C(=O)c3cccc(Br)c3)CC2)c([N+](=O)[O-])c1,23µM*,-22%,28%,8%,16µM*
Cc1cn2c(=O)c(S(=O)(=O)NCc3ccccc3Cl)c(C)nc2s1,5%,nt,nt,-5%,-19%
Cc1ccc(-c2noc(CSc3nnc(-c4ccncc4)n3-c3ccc(C)cc3)n2)cc1,21µM*,-2%,23%,3%,16µM*
CC(C)(C)C(=O)NC(=S)NNC(=O)C(c1ccccc1)c1ccccc1,4.6µM*,11µM*,2.8µM*,2%,3.7µM*
Cc1ccc(-n2cnn(-c3ccc([N+](=O)[O-])cc3[N+](=O)[O-])c2=O)cc1,?,28%,2%,nt,?
NC(=O)Cn1nc(C(F)(F)F)c2c1CCCC2,-5%,1%,?,0%,8%
O=C(NNS(=O)(=O)c1ccccc1F)c1ccccc1-n1cccc1,-13%,3%,-2%,5%,15%
Cn1nc(C(=O)NCc2ccccc2)c2c1-c1ccccc1S(=O)(=O)C2,-1%,-4%,25%,1%,?
COC(=O)Cc1c(C)c2ccc(OCC(=O)N3CCCC(C)C3)c(C)c2oc1=O (centres undefined),26µM*,-19%,36%,2%,?
O=C(NCc1ccccc1)C(CCc1ccccc1)n1c(=O)c(-c2ccccc2)nc2ccccc21 (centres undefined),-76%,nt,nt,nt,2.3µM*
C=CCSc1n[nH]c2nc3c(c(=O)n12)C1(CCCC1)Cc1ccccc1-3,-12%,11µM*,5.6µM*,2%,-2%
O=C(Nc1ccc(-c2ccc3nncn3n2)cc1)C1CCCC1,?,-11%,8%,5%,?
CCOC(=O)c1ccc(N/C=C/C(=O)c2ccc(OC)c(OC)c2)cc1,-18%,-8%,-21%,2%,?
COc1cccc(-c2nnc(NC(=O)c3cccc(F)c3)o2)c1,3.3µM*,0.79µM*,0.32µM*,nt,3.3µM*
O=S(=O)(CC(CN1CCCC1)N1CCCC1)c1ccc2ccccc2c1 (centres undefined),3.3µM*,11µM*,?,2%,4.6µM*
COc1ccc(-c2nc(N3CCN(S(=O)(=O)c4ccc(C)cc4)CC3)c3ccccc3n2)cc1,nt,nt,nt,3%,nt
O=C(Nc1ccccn1)c1cc(-c2ccc(Cl)s2)nc2ccccc12,?,nt,nt,-5%,?

# Source: PubChem BioAssay (National Center for Advancing Translational Sciences (NCATS))
